# PubChem BioAssay (NCI)
# This is part of a sample that, as a whole, favours compounds with a hit. Of some 83,000 tested, about 20% had one in any assay.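 48-hour exposure, single concentration, 96-well plates; percent growth endpoint where 0 means no net growth. Active: below 10.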 The source made the active and inactive calls.
# Tested on: HL-60(TB) leukemia
# Experiment: NCI-60 one-dose screen, 48 h (100 = growth as untreated, 0 = no growth, -100 = all killed)
# Details: 10 µM unless noted
row,Compound,growth
1,NC(=O)c1c(NC(=O)c2cccc(OC(F)(F)F)c2)sc2c1CCC(=O)C2,60% (inactive)
2,O=C(CN1CCN(c2cc(=O)n(-c3ccccc3)c3ccccc23)CC1)Nc1cccc(C(F)(F)F)c1,28.6% (inactive)
3,COC(=O)c1ccc(NC2=C(Cl)C(=O)c3nc(C)ccc3C2=O)cc1,21.2% (inactive)
4,O=c1c2cc(-c3ccc(F)cc3F)ccc2n(O)c(=O)n1-c1cccc(C(F)(F)F)c1,-50.2% (active)
5,O=C1/C(=C/c2ccccc2[N+](=O)[O-])Oc2ccc(O)cc21,24.3% (inactive)
6,CC[C@H](CO)Nc1ccc2ncc(C#Cc3cncc(C(=O)Nc4ccc(CN5CCN(C)CC5)c(C(F)(F)F)c4)c3)n2n1,-46.3% (active)
7,C=C(C)[C@@H]1CC[C@]2(COC)CC[C@]3(C)[C@H](CC[C@@H]4[C@@]5(C)CCCNC(C)(C)[C@@H]5CC[C@]43C)[C@@H]12,-69.2% (active)
8,COc1ccccc1-n1cc(C#N)c(N)c1C(=O)c1ccc(Cl)cc1,36.5% (inactive)
9,C#C[C@]1(O)CC[C@H]2[C@@H]3CC=C4c5sc(Nc6ccc(OC)nc6)nc5CC[C@]4(C)[C@H]3CC[C@@]21C,10.1% (inactive)
10,CN1CCN(Cc2ccc(NC(=O)c3cncc(C#Cc4cnc5ccc(NCCO)nn45)c3)cc2C(F)(F)F)CC1,-12.1% (active)
11,O=C(CCCCCCN1CC(=O)N2[C@@H](c3ccccc3Br)c3[nH]c4ccccc4c3C[C@H]2C1=O)NO,5.1% (active)
12,Cc1sc2nc(NCc3ccccc3Cl)[nH]c(=O)c2c1C,75.1% (inactive)
13,NC(N)=Nc1ccc(Nc2cccc(Nc3ccc(Cl)c(C(F)(F)F)c3)c2)cn1,-40.5% (active)
14,Cc1ccc2sc3c(c2c1)OC(N)=C(C#N)C3c1cccc(F)c1 (stereo not given),-0.493% (active)
15,CCc1cccc(NC(=O)CNc2cc(S(=O)(=O)N(C)C)cc(C)c2C)c1,128% (inactive)
16,O=c1c2ccccc2cc2n1CCN=C2c1ccccc1,97.8% (inactive)
17,C[C@H](CCC(=O)NCc1ccc(C(=O)Nc2ccccc2N)cc1)[C@H]1CC[C@H]2[C@@H]3[C@@H](O)C[C@@H]4C[C@H](O)CC[C@]4(C)[C@H]3CC[C@]12C,0.73% (active)
18,COc1cc(/C=N\NC(=O)c2ccc3nc(-c4ccc(Br)cc4)[nH]c3c2)cc(OC)c1OC,27% (inactive)

row,Compound,growth
1,O=S(=O)(Nc1cc(Cl)cc(Cl)c1)c1ccc(-c2cnc(C3CC3)o2)cc1,8.29% (active)
2,CC(C)c1nn(-c2ccccc2)c(N2CCCCC2)c1/C=N/NC(N)=S,98.4% (inactive)
3,CNC(=O)c1cc(-c2ccc(NC(=S)Nc3cccc(C(F)(F)F)c3)cc2)nc2cccnc12,109% (inactive)
4,C#CCOc1ccc(C(Nc2ccc(Cl)cc2)c2nnnn2C2CCCCC2)cc1 (stereo not given),83.8% (inactive)
5,CCCC(=O)NC(c1ccc(N(CC)CC)cc1)c1cc(C)c2cccnc2c1O (stereo not given),-25% (active)
6,Cc1cc(O)c(=O)cc2c1C[C@H]1CC(C)(C)/C=C/C[C@]3(C)Oc4cc(=O)c(O)cc(C)c4C[C@H]3C[C@H](O)[C@@]1(C)O2,-31.8% (active)
7,COc1cc(/C=C/C(=O)c2ccc(NC(=O)COc3cccc4cccnc34)cc2)cc(OC)c1OC,34.7% (inactive)
8,O=S(=O)(NCCNc1nccc(-n2cnc3ccccc32)n1)c1ccc(Cl)cc1,113% (inactive)
9,O=c1c2ccccc2nc(COc2ccccc2)n1/N=C/C=C/c1ccccc1,107% (inactive)
10,CCNC(=O)Oc1ccc(/C(=C(/C)c2ccccc2)c2ccc(OCCN3CCCC3)cc2)cc1,50.7% (inactive)
11,CC1=NC2=NC(=O)/C(=C3/N=C(C)C=C(c4ccccc4)N3N)NN2C(c2ccccc2)=C1,113% (inactive)
12,COc1cc(OC)c(/C=C/S(=O)(=O)Cc2ccc(OC)c(NCC(=O)NO)c2)c(OC)c1,-13.5% (active)
13,Cc1[nH]c(C(=O)Nc2ccccc2OCc2cccc(C(=O)NCCN)c2)cc1Cl,89.6% (inactive)
14,Brc1cc(-c2cc(-c3ccc4c(c3)OCCO4)[nH]n2)cs1,24% (inactive)
15,C/C=C/C=C1\C[C@H]2CO[C@H](O2)C1=O,99.8% (inactive)
16,Cn1ncc2c(C(=O)c3ccc(F)cc3)nc(C(C)(C)C)nc21,91.2% (inactive)
17,COc1cccc(-c2nn(-c3ccccc3)cc2-c2ccnc(N3CCN(C(=O)Nc4ccc(F)cc4)CC3)c2)c1,11.2% (inactive)
